Results from PubChem BioAssay AID977630 (Broad Institute, 2014).
In all, about 1,600 compounds went through this assay and fewer than 10 were called active. Not shown: some 48% with an inconclusive outcome.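 How the source made its calls: active means Normal-ribosome green reporter loss at least double humanized-ribosome red reporter loss, with overall culture growth inhibition under a set limit; inconclusive means no clear call, values can overlap the other calls; inactive means the rest.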 Not all results are given here. Results with a measured potency or affinity are listed apart.

Experiment: E. coli growth inhibition, wild-type GFP versus H38 humanized RFP strain – H38 mutant RFP vs wild-type GFP, cherry-pick, dose response (AID 977630)
Details: mixed culture, 24 h; series mostly up to 50 µM

outcome, inactive:
COc1ccccc1-c1noc2ncnc(Nc3cccc(C)c3C)c12, Cc1ccc([N+](=O)[O-])c(OCCn2cnc3ccccc32)c1, Cc1cc2nc(SCC(=O)O)nc(C)c2cc1C, COc1ccc(CN2C(=O)CC(Cc3cc(C)cc(C)c3)C2=O)cc1OC (stereo unspecified), O=C(CN(c1ccc(F)cc1)S(=O)(=O)c1ccccc1)Nc1ccccc1C(=O)O, COc1ccc(OC)c(-c2nn(-c3ccccc3)cc2C(=O)N2CCc3ccccc3C2)c1, CN(C)c1ccc(-c2nnn(CC(=O)Nc3ccccc3N3CCOCC3)n2)cc1, CC(CCc1ccccc1)NC(=O)CCC1CCCC1 (stereo unspecified), COc1ccc(-c2nc(C3CCCCC3)no2)cc1OC, CCC1(C(=O)OC)CCc2c(cc(OC)c3ccccc23)C1=O (stereo unspecified), CN(Cc1c(F)cccc1Cl)C(=O)c1ccc(NS(=O)(=O)c2ccc3[nH]c(=O)[nH]c3c2)cc1, Nc1ccc(C(=O)Nc2ccc3nc(-c4ccncc4)[nH]c3c2)cc1, Cc1ccccc1Nc1c(-c2cccnc2)nc2ccc(Br)cn12, CN(C)S(=O)(=O)c1cccc(C(=O)Nc2ccc(C(=O)Nc3cccc(S(N)(=O)=O)c3)cc2)c1, CCN(CC)c1nc(Oc2ccc(C(=O)OC)cc2)nc(N2CCOCC2)n1, Cc1nc2ncnn2c(N2CCC(C(=O)NC3CCCC3)CC2)c1Cc1ccccc1, CCN(CC(=O)Nc1cccc(S(=O)(=O)N2CCCC2)c1)CC(=O)Nc1ccccc1OC, COCc1nnc(NC(=O)c2ccc(S(=O)(=O)N3CCCC3)cc2)o1, Cc1cccc(N2Cc3ccc(Br)cc3C2)c1, CCN(CC)S(=O)(=O)c1ccc(N2CCCC2)c(NC(=O)c2ccccc2OC)c1, O=C(Nc1ccc(Nc2ccccc2)cc1)c1ccc(F)cc1, Fc1ccc(Br)cc1SCCc1ccncc1, CCOC(=O)c1ccc(NC(=O)c2ccc(OC(C)C)c(OC)c2)cc1, COc1cccc(NC2=Nc3cccc4cccc2c34)c1, CS(=O)(=O)N(CC(=O)N1CCc2ccccc2C1)c1cccc(Br)c1, CC1Cc2cc(S(=O)(=O)N3CCN(c4cccc(Cl)c4)CC3)ccc2N1C(=O)C1CC1 (stereo unspecified), Cn1c(=O)c2c(ncn2CC(O)CNc2ccc(F)cc2)n(C)c1=O (stereo unspecified), O=C(NCCCN1CCOCC1)c1sc2cc([N+](=O)[O-])ccc2c1Cl, CN1OC[C@@H]2CN(C(=O)c3ccco3)[C@H](c3ccc(-c4ccc(C#N)cc4)cc3)C[C@@H]21, COCC#Cc1ccc2c(c1)O[C@@H](CN(C)S(=O)(=O)c1cccc(F)c1)[C@@H](C)CN([C@H](C)CO)S2(=O)=O, O=C(CSCc1cnn(-c2ccccc2)c1-n1cccc1)NCc1cccnc1, CCOC(=O)C1NN=C(C(=O)c2ccccc2)C1c1ccc(OC)cc1 (stereo unspecified), CN1CCN(C(=O)c2cc3nc(-c4ccco4)cc(C(F)(F)F)n3n2)CC1, Cc1cccc(CN2C(=O)c3ccccc3Sc3ccc(C(=O)NCCN4CCOCC4)cc32)c1, S=c1nc(-c2cccc(Br)c2)[nH][nH]1, O=C(Cc1ccc(Br)cc1)Nc1cccc(-c2cn3c(n2)SCC3)c1, Cc1cc(SCC(=O)c2cccs2)n2nc(C)c(-c3ccc(Cl)cc3)c2n1, CC(C)[C@@H]1CC[C@@H](C)C[C@H]1O, COc1ccc(-c2cc(C(=O)O)nc3ccc4ccccc4c23)cc1OC, COc1ccc(C(=O)COc2ccc(F)cc2)c(O)c1, O=C(O)CC1(CC(=O)Nc2ccc3sccc3c2)CCCCC1, CCOC(=O)C(CC)Sc1cc(C)nc2ccc(OC)cc12 (stereo unspecified), O=C(NC1CCCCC1)C(c1cccc2ccccc12)n1c(=O)c(-c2ccco2)nc2ccccc21 (stereo unspecified), COc1cc(CC(=O)Nc2nc(C)cs2)cc(OC)c1OC, Cc1cc(NC(=O)c2sc(Nc3ccc(F)c(Cl)c3)nc2N)no1, COc1cc(OC)cc(-c2nc3ccccc3c(=O)n2OC(=O)c2ccc(C)c(C)c2)c1, Cn1ccc2cc(-c3ccc4ncnc(NCc5cccs5)c4c3)ccc21, Fc1ccccc1C1CCN(Cc2nc(CC3CC3)no2)C1 (stereo unspecified), O=C(COc1ccc(Br)cc1)Nc1ccc(C(=O)Nc2ccccc2C(=O)O)cc1, C#CCOc1nc(Nc2cccc([N+](=O)[O-])c2)nc(OCC#C)n1, OC(COc1ccc(Cl)cc1)CN1CCN(c2ccccn2)CC1 (stereo unspecified), Cc1nn(-c2ccc(N3CCCCC3)nn2)c(C)c1CCC(=O)Nc1ccc(F)cc1, COc1cc2c(cc1OC)C1(C)N(CC2)C(C(C)=O)=NN1c1ccc(Cl)cc1 (stereo unspecified), O=C(Nc1ccc(C(F)(F)F)cc1)C1CCN(c2cnccn2)CC1, Cc1nn(CC(=O)OCCOc2ccc(Br)cc2)c(C)c1[N+](=O)[O-], NS(=O)(=O)c1cccc(NC(=O)COc2ncnc3c2cnn3-c2ccccc2)c1, c1ccc2c(c1)Nc1cc3ccccc3cc1S2, CC(C)OC(=O)c1sc2nc(-c3ccccc3)ccc2c1N, COc1ccc(C2CC(c3ccc(Br)cc3)=NN2C(=O)CN2CCCC2)cc1 (stereo unspecified), COc1ccc(CNC(=O)c2nc(S(=O)(=O)Cc3ccccc3)ncc2Cl)cc1, CCc1nc2ccccc2c(C(=O)OCC(=O)NC(=O)c2cccn2C)c1C, O=C(Nc1ccccc1N1CCOCC1)C1CCCCN1S(=O)(=O)c1ccccc1 (stereo unspecified), CCOc1ccc(NC(=O)CCc2nnc3ccc(N4CCC(C)CC4)nn23)cc1, Cc1cc(C)cc(NS(=O)(=O)c2c(C(=O)N3CCCCCC3)c(C)n(C)c2C)c1, COc1ccc(CN(C)C(=O)c2cc(-c3ccc(OC)c(OC)c3)nc3ccccc23)c(OC)c1, CC1(C(=O)NS(=O)(=O)c2cccc(F)c2)CCN1C(=O)C1(c2ccc(Cl)cc2)CCC1 (stereo unspecified)
